Screening data (PubChem)
PLAP activator – activates human placental alkaline phosphatase | purified PLAP enzyme, luminescent substrate read-out; active compounds read high | activation fold at 20 µM | actives 1.2% (n = 96,000) | AID 696; in the data active means activation fold above about 2
Cav32 inh – inhibitors of human Cav3.2 T-type calcium channel; B-score at 10 µM; actives 4% (n = 100,000); O95180; Cav3.2-expressing cells, Fluo-4 calcium fluorescence FDSS; active compounds read low; AID 449739;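 active means single-dose well whose peak fluorescence ratio is a statistical outlier from its plate by either plate-standardised score or position-corrected B-score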
M1 antag – blocks the rat M1 muscarinic receptor response to acetylcholine. P08482. CHO-M1 cells, Fluo-4 calcium, ACh EC80 antagonist mode; active compounds read low. B-score at 10 µM. actives 3.4% (n = 64,000). AID 628;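 active means calcium fluorescence response, raw or row-and-column corrected B-score, differing from the plate sample mean either way at a set confidence level, mostly lower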
M1 agonist – M1 muscarinic receptor agonism; CHO-M1 cells, Fluo-4 calcium fluorescence, agonist mode; active compounds read high; B-score at 10 µM; actives 3% (n = 64,000);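 active means fluorescence rise, raw or as B-score row- and column-corrected plate score, outside the 99.7% band of its plate's samples, either direction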
Her2 expr inh – Her2 kinase expression inhibition; P04626; SKBR-3 HER2 protein level, AlphaScreen, 18-24 h; active compounds read low; HER2 level % of control, % at 10 µM; actives 0.69% (n = 65,000);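 active means HER2 level under 5% of the carrier-only control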;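 further: lower value means stronger loss of Her2 protein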
M1 antag confirm – confirmation of rat M1 muscarinic receptor antagonists. shares compounds with M1 antag. CHO-M1 cells, Fluo-4 calcium, ACh EC80 antagonism; active compounds read low. calcium response (max-min fluorescence) at 10 µM. actives 43% (n = 1,700);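 active means calcium response below the same-plate mean of wells given acetylcholine alone at its 80%-effect dose, minus 3 SD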
mGluR4 antag – mGluR4 (human) activity, M1 antagonist secondary assay; shares compounds with M1 antag; CHO-mGluR4 calcium flux, Fluo-4 fluorescence, glutamate EC80; active compounds read low; AID 678; actives 0.9% (n = 1,700); fluorescence response (max-min) at 10 µM;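 active means fluorescence response below the plate's average for near-maximal glutamate wells, less 3 SD of those wells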;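 further: raw unnormalized fluorescence span taken in the window right after glutamate addition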
Hits are given with their value. A selection: hits, their analogues and other compounds. The true share with any hit is near 7.9%.

What do the screens show for `O=S(=O)(/N=S1/CC=CCN1S(=O)(=O)c1ccccc1)c1ccccc1` (centres undefined)?
PLAP activator: inactive; Cav32 inh: inactive; M1 antag: -2.1; M1 agonist: inactive; Her2 expr inh: inactive; M1 antag confirm: inactive; mGluR4 antag: inactive

How did Cc1ccc(C(=O)NNC(=O)C2CCN(c3nccc(C)n3)CC2)cc1 do in these assays?
PLAP activator: inactive; Cav32 inh: inactive

How did CC1CCCN(C(=O)COC(=O)c2n[nH]c3ccccc23)C1 (centres undefined) do in these assays?
PLAP activator: 2; Cav32 inh: inactive; M1 antag: -9.56; M1 agonist: inactive; Her2 expr inh: inactive; M1 antag confirm: inactive; mGluR4 antag: inactive

What do the screens show for `CC/C(=C\C(=O)c1cccnc1)Nc1ccc(C)c(C)c1`?
PLAP activator: inactive; Cav32 inh: inactive; M1 antag: inactive; M1 agonist: inactive; Her2 expr inh: inactive

Results for CCOCCc1nnc(NC(=O)C(CC)c2ccccc2)s1 (centres undefined) ?
PLAP activator: inactive; Cav32 inh: inactive

What do the screens show for `O=C(Nc1sccc1C(=O)N1CCOCC1)c1cccnc1`?
PLAP activator: inactive; Cav32 inh: inactive; M1 antag: -5.07; M1 agonist: inactive; Her2 expr inh: inactive; M1 antag confirm: inactive; mGluR4 antag: inactive

What do the screens show for `COc1ccc(CN2CCN(S(=O)(=O)c3ccc(NC(C)=O)cc3)CC2)cc1OC`?
PLAP activator: inactive; Cav32 inh: inactive; M1 antag: -2.73; M1 agonist: inactive; Her2 expr inh: inactive; M1 antag confirm: inactive; mGluR4 antag: inactive

How did CC(=O)N1CCc2cc(S(=O)(=O)NC(CC(C)C)C(=O)Nc3ccc4c(c3)OCCO4)ccc21 (centres undefined) do in these assays?
PLAP activator: inactive; Cav32 inh: inactive; M1 antag: inactive; M1 agonist: inactive; Her2 expr inh: inactive

Results for CN(C)S(=O)(=O)c1cccc(C(=O)Nc2ccc(Cl)cn2)c1 ?
PLAP activator: inactive; Cav32 inh: inactive; M1 antag: -3; M1 agonist: inactive; Her2 expr inh: inactive; M1 antag confirm: inactive; mGluR4 antag: inactive

What do the screens show for `CCOCCCn1c(=S)[nH]c2cc(C(=O)NCCN(CC)CC)ccc2c1=O`?
PLAP activator: inactive; Cav32 inh: inactive; M1 antag: -8.8; M1 agonist: inactive; Her2 expr inh: inactive; M1 antag confirm: inactive; mGluR4 antag: inactive

What do the screens show for `CCC1=C[C@H]2CN(C1)Cc1c([nH]c3ccccc13)[C@@](C(=O)OC)(c1cc3c(cc1OC)N(C)[C@H]1[C@@](O)(C(=O)OC)[C@H](OC(C)=O)[C@]4(CC)C=CCN5CC[C@]31[C@@H]54)C2`?
Cav32 inh: inactive

How did COCCn1c(=N)c(C(=O)NCCc2ccccc2)cc2c(=O)n3cccc(C)c3nc21 do in these assays?
Cav32 inh: inactive; M1 antag: -4.65; M1 agonist: inactive; Her2 expr inh: inactive; M1 antag confirm: 194; mGluR4 antag: inactive

How did CC1CN(C(=O)C(c2ccccc2)c2ccccc2)CC(C)O1 (centres undefined) do in these assays?
PLAP activator: inactive; Cav32 inh: inactive

What do the screens show for `Nc1nc(N2CCCCC2)nc2ccccc12`?
PLAP activator: inactive; M1 antag: -5.9; M1 agonist: inactive; Her2 expr inh: inactive; M1 antag confirm: 286; mGluR4 antag: inactive

How did CCCCNC(=O)c1cc2c(=O)n3cccc(C)c3nc2n1C do in these assays?
PLAP activator: inactive; M1 antag: inactive; M1 agonist: inactive; Her2 expr inh: inactive

Results for O=C(NCCCCc1ccccc1)C1CC(c2ccc(C(F)(F)F)cc2)=NO1 (centres undefined) ?
Cav32 inh: inactive

Results for CCN(C(=O)c1cccc(F)c1)c1ccccc1C ?
PLAP activator: inactive; Cav32 inh: inactive; M1 antag: inactive; M1 agonist: inactive; Her2 expr inh: inactive

How did COc1ccc(O)c(CN2CCN(C/C=C/c3ccccc3)CC2)c1 do in these assays?
PLAP activator: inactive; Cav32 inh: inactive; M1 antag: -10.6; M1 agonist: inactive; Her2 expr inh: inactive; M1 antag confirm: 454; mGluR4 antag: inactive

What do the screens show for `O=C(Nc1cccc(C(F)(F)F)c1)c1cccnc1N1CCN(c2ccccc2)CC1`?
PLAP activator: inactive; Cav32 inh: inactive

Results for O=S1(=O)N=C(N2CCc3ccccc3C2)c2ccccc21 ?
PLAP activator: inactive; Cav32 inh: inactive; M1 antag: -2.1; M1 agonist: inactive; Her2 expr inh: inactive; M1 antag confirm: 600; mGluR4 antag: inactive

What do the screens show for `O=C(CC(c1ccccc1O)N1CCCCC1)N1CCCCC1` (centres undefined)?
PLAP activator: inactive; Cav32 inh: inactive; M1 antag: -17; M1 agonist: inactive; Her2 expr inh: inactive; M1 antag confirm: 84; mGluR4 antag: inactive

Results for Cc1ccc(N2C(=O)N(CC(=O)N3CCCc4ccccc43)C(=O)C2C)cc1 (centres undefined) ?
PLAP activator: inactive; Cav32 inh: inactive

What do the screens show for `CCN(CC)S(=O)(=O)c1cccc(C(=O)NC(C(=O)Nc2nnc(C3CC3)s2)C(C)C)c1` (centres undefined)?
PLAP activator: inactive; Cav32 inh: inactive; M1 antag: -2.58; M1 agonist: inactive; Her2 expr inh: inactive; M1 antag confirm: inactive; mGluR4 antag: inactive

Results for C#CCN(C#N)c1nc(NCC)nc(NC(C)C)n1 ?
PLAP activator: inactive; Cav32 inh: inactive; M1 antag: inactive; M1 agonist: inactive; Her2 expr inh: inactive

How did CCN(CC)CCNC(=O)c1sc2nc(-c3ccccc3)cn2c1C do in these assays?
M1 antag: -0.79; M1 agonist: inactive; Her2 expr inh: inactive; M1 antag confirm: 345; mGluR4 antag: inactive

How did Cc1cc(NC(=O)CSc2n[nH]c(CC(C)C)n2)no1 do in these assays?
PLAP activator: inactive; Cav32 inh: inactive; M1 antag: inactive; M1 agonist: inactive; Her2 expr inh: inactive

How did CCCCCCC(=O)NC(Nc1ccc(S(N)(=O)=O)cc1)C(Cl)(Cl)Cl (centres undefined) do in these assays?
PLAP activator: inactive; Cav32 inh: inactive

What do the screens show for `COC(=O)c1ccc(OCCN2C3=NCCN3c3ccccc32)cc1`?
PLAP activator: inactive; Cav32 inh: inactive; M1 antag: -9.04; M1 agonist: inactive; Her2 expr inh: inactive; M1 antag confirm: 440; mGluR4 antag: inactive

What do the screens show for `CN1CCN(C2=C(Cl)C(=O)N(CCc3ccccc3)C2=O)CC1`?
PLAP activator: inactive; Cav32 inh: inactive; M1 antag: -5.67; M1 agonist: inactive; Her2 expr inh: inactive; M1 antag confirm: 376; mGluR4 antag: inactive

What do the screens show for `CCOC(=O)Cc1csc(NC(=O)CSc2nnnn2-c2ccc(C)cc2C)n1`?
Cav32 inh: inactive
